Results published in PubChem BioAssay.
Values without a mark were called inactive. How the calls were made is not given here.

Target: Pantothenate synthetase (Mycobacterium tuberculosis (strain ATCC 25618 / H37Rv)) (UniProt P9WIL5)
Assay: Coupled enzyme confirmation of inhibitors against recombinant Mtb PanC (AID 375);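 further: 0% = full reaction with vehicle and 100% = no enzyme background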
Settings: coupled enzyme assay; at 10 µM, stronger effect = higher value

Pantothenate synthetase (Mycobacterium tuberculosis (strain ATCC 25618 / H37Rv)), sequence (P9WIL5 whole entry, looked up): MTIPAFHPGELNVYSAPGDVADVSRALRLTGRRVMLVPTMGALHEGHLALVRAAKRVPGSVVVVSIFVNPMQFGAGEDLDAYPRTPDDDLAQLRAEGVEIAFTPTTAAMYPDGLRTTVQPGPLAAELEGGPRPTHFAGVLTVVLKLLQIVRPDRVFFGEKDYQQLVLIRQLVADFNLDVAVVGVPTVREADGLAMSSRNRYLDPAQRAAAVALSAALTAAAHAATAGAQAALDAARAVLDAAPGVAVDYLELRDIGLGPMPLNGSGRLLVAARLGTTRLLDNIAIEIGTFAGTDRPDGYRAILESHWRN

| SMILES | inhibition [%] |
| --- | --- |
| CC1Cc2ccccc2N1S(=O)(=O)c1cccc(C(=O)OCC(=O)NC2CCS(=O)(=O)C2)c1 (stereo unspecified) | 0 |
| CCc1ccccc1NC(=O)CSc1nc2n[nH]c(C)c2c(=N)n1-c1ccc(OC)cc1 | 0 |
| C/C(=C(\C#N)C(=O)NCCCN1CCOCC1)N(C)C | 0 |
| CCCC1CCC(C(=O)Nn2cnc3ccccc3c2=O)CC1 (stereo unspecified) | 1 |
| Oc1ccccc1-c1cc(C(F)(F)C(F)F)[nH]n1 | 0 |
| O=C(O)c1ccc(NC(=O)c2cccs2)cc1 | 0 |
| O=C(COC(=O)c1ccccc1Oc1ccccc1)NC1CCS(=O)(=O)C1 (stereo unspecified) | 0 |
| Cc1cc(NS(=O)(=O)c2ccc(NC(=O)C(C)N3C(=O)c4ccccc4C3=O)cc2)nc(C)n1 (stereo unspecified) | 1 |
| O=C(CSc1nc(C2CCCCC2)n(-c2ccccc2)n1)NCCN1C(=O)CSC1=O | 6 |
| O=c1c2ccc(-c3nnc4n3-c3ccccc3SC4)cc2nc2n1CCCCC2 | 0 |
| CC(=O)Nc1ccc(NC(=O)c2ccccc2N(C)S(C)(=O)=O)cc1 | 2 |
| O=C(Nc1cc(C(=O)N2CCCC2)ccc1N1CCCC1)c1ccccc1F | 2 |
| NS(=O)(=O)c1cc2c(cc1Cl)NC(C(Cl)Cl)NS2(=O)=O (stereo unspecified) | 2 |
| COC(=O)/C=c1\sc2ncnn2c1=O | 0 |
| CCOCCCn1c(=S)[nH]c2cc3c(cc2c1=O)OCO3 | 0 |
| N#C/C(C(=O)NCc1ccco1)=C1/SC(Cc2ccc(F)cc2)C(=O)N1c1ccccc1 (stereo unspecified) | 0 |
